The nature of test [1]: ATG_CRE_CIS: Attagene CIS-FACTORIAL HepG2 Assay for human cAMP Responsive Element (CRE) binding protein 3 (AID 2282926). Conditions: HepG2 CRE cis-reporter, Attagene multiplexed mRNA; actives raise or lower the signal. The method in brief:
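Endogenous transcription factor activity read via CRE-regulated reporter transcripts in transfected HepG2 cells. After 24 h exposure, RNA was reverse-transcribed, amplified, fluorescently labelled and sized by capillary electrophoresis; gain or loss fitted against DMSO.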

A short description of test [2]: ATG_CMV_CIS: Attagene CIS-FACTORIAL HepG2 Assay for human CMV (Internal Marker) (AID 2282928).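 Note: endpoint acts as a background internal control marker rather than a target.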 Conditions: HepG2 CMV promoter reporter, transcription factor profiling; actives raise or lower the signal. The method in brief: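 24 h chemical treatment, HepG2 with transient multi-reporter transfection; RNA → oligo(dT) RT → PCR → 6-FAM extension → HpaI digest → CE fluorescence. Bidirectional fit, DMSO negative control.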

Test [3] in a line: ATG_DR4_LXR_CIS: Attagene CIS-FACTORIAL HepG2 Assay for human Liver X Receptor (LXR), DR4 submotif (AID 2282929). Conditions: HepG2 Attagene DR4 cis-reporter, mRNA transcription; actives raise or lower the signal. The method in brief:
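Measures endogenous transcription factor activity via a DR4-driven reporter transcript in human HepG2 cells. Compounds incubated 24 h; mRNA quantified by RT-PCR and capillary electrophoresis, analysed as gain or loss of signal versus DMSO.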

Test [4] addresses Aryl hydrocarbon receptor (Homo sapiens) (UniProt P35869). Description: ATG_Ahr_CIS: Attagene CIS-FACTORIAL HepG2 Assay for human Aryl Hydrocarbon Receptor (Ahr) (AID 2282930). Conditions: HepG2 AhR cis-factorial reporter transcription; actives raise or lower the signal. The method in brief:
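Read-out: reporter mRNA quantified by RT-PCR with fluorescent primer extension and capillary electrophoresis. Human HepG2 liver cells carried transfected cis-promoter reporter units and were exposed to chemical for 24 h; gain or loss fitted relative to DMSO.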

Test [5] in a line: ATG_AP_1_CIS: Attagene CIS-FACTORIAL HepG2 Assay for human Activator Protein 1 (AP-1) (AID 2282931). Conditions: HepG2 Attagene cis-factorial AP-1 reporter mRNA; actives raise or lower the signal. The procedure, abridged: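 Bidirectional concentration-response fitting against DMSO controls. Underlying signal: reporter mRNA from cis-promoter constructs in transiently transfected HepG2, measured after 24 h by RT-PCR and capillary electrophoresis.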

The nature of test [6]: ATG_AP_2_CIS: Attagene CIS-FACTORIAL HepG2 Assay for human Activator Protein 2 (AP-2) (AID 2282932). To be noted: HepG2 AP-2 cis-reporter, Attagene transcription factor profiling; actives raise or lower the signal. The procedure, abridged:
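Read-out: fluorescent reporter mRNA via RT-PCR and capillary electrophoresis, 24 h post-dose in transiently transfected HepG2. Endogenous factors drive cis-promoter reporters; gain or loss of signal fitted bidirectionally against DMSO.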

Test [7] is described as follows: ATG_BRE_CIS: Attagene CIS-FACTORIAL HepG2 Assay for human Bone Morphogenetic Protein (BMP) Response Element (BRE) (AID 2282933). Conditions: HepG2 BMP response element reporter, Attagene transcription factor profiling; actives raise or lower the signal. The procedure, abridged:
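Endogenous transcription factor activity at a BMP response element was monitored in transfected HepG2 cells 24 h after dosing. Fluorescent RT-PCR products were resolved by capillary electrophoresis, and activity was fitted in both directions versus DMSO.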

For test [8], the target named is Retinoic acid receptor alpha (Homo sapiens) (UniProt P10276). Description: ATG_DR5_RAR_CIS: Attagene CIS-FACTORIAL HepG2 Assay for human Retinoic Acid Receptor Alpha (RARE), DR5 submotif (AID 2282934). Conditions: HepG2 Attagene cis-factorial RARE DR5 reporter, mRNA; actives raise or lower the signal. The method in brief: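 Read-out: DR5-driven reporter transcript measured by RT-PCR, 6-FAM primer extension, HpaI digest and capillary electrophoresis. Human HepG2 liver cells carry transiently transfected cis-element reporter constructs; dosing lasts 24 h. Gain or loss of signal fitted against DMSO baseline.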
Chain of Retinoic acid receptor alpha (Homo sapiens) (P10276 whole entry, looked up): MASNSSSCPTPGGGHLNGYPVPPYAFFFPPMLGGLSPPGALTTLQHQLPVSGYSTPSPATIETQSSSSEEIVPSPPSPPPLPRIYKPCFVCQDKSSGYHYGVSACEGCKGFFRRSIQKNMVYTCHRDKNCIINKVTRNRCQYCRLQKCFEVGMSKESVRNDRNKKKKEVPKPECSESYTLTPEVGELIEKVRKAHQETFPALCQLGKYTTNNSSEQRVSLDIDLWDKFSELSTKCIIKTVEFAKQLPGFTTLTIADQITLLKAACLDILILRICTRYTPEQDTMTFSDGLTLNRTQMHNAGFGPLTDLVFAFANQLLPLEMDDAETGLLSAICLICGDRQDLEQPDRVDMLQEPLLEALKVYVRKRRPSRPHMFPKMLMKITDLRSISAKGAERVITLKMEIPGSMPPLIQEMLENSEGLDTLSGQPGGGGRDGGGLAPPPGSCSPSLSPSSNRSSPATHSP

Test [9] deals with Transcription factor E2F1 (Homo sapiens) (UniProt Q01094). Kind of test: ATG_E2F_CIS: Attagene CIS-FACTORIAL HepG2 Assay for human E2F Transcription Factor 1 (AID 2282935). To be noted: HepG2 Attagene cis-reporter, E2F reporter RNA transcripts; actives raise or lower the signal. The method in brief:
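Transient MRTU transfection of HepG2; 24 h compound exposure; RNA → oligo(dT) RT → PCR → FAM label → HpaI cut → CE fluorescence. Gain/loss of signal fit against DMSO.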

A short description of test [10]: ATG_E_Box_CIS: Attagene CIS-FACTORIAL HepG2 Assay for human Enhancer Box (E-box) (AID 2282936). Conditions: HepG2 E-box cis-reporter transcription, actives raise or lower the signal. The procedure, abridged: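 Transiently transfected HepG2, endogenous TF-driven reporters, 24 h dosing. Readout: RT-PCR plus capillary electrophoresis of fluorescent reporter fragments. Gain or loss of signal fitted bidirectionally against DMSO baseline.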

The nature of test [11]: ATG_M_61_CIS: Attagene CIS-FACTORIAL HepG2 Assay for M61 Transcription Factor (Internal Marker) (AID 2282937). To be noted: HepG2 Attagene CIS-FACTORIAL M61 internal marker reporter; actives raise or lower the signal. The method in brief: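 Fluorescence from labelled cDNA fragments, separated by capillary electrophoresis, quantifies reporter induction. HepG2 cells bearing transiently transfected cis-promoter MRTUs were incubated with test chemical for 24 h; DMSO defined baseline for gain/loss fitting.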

Test [12] is described as follows: ATG_EGR_CIS: Attagene CIS-FACTORIAL HepG2 Assay for human Early Growth Response 1 (EGR1) (AID 2282938). To be noted: HepG2 Attagene CIS-FACTORIAL EGR reporter mRNA; actives raise or lower the signal. The procedure, abridged:
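Cell-based multiplex transcription assay: HepG2 carrying transfected cis-element reporter units, 24 h chemical treatment. Fluorescence from capillary electrophoresis of RT-PCR products gives mRNA levels; fitting is bidirectional relative to DMSO.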

Test [13] can be described thus: ATG_M_19_CIS: Attagene CIS-FACTORIAL HepG2 Assay for M19 Transcription Factor (Internal Marker) (AID 2282939). Conditions: HepG2 Attagene CIS-FACTORIAL M19 internal marker reporter; actives raise or lower the signal. The method in brief: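 Background-control endpoint from a multiplexed HepG2 reporter panel. Cells carrying cis-regulated reporter constructs are treated 24 h, then reporter transcripts are amplified, fluorescently labelled and sized by capillary electrophoresis. DMSO defines baseline.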

Test [14] can be described thus: ATG_Ets_CIS: Attagene CIS-FACTORIAL HepG2 Assay for human Erythroblast Transformation Specific (ETS) (AID 2282941). Conditions: HepG2 ETS cis-reporter transcription, actives raise or lower the signal. The method in brief: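 Cis-regulated reporter mRNA induction in HepG2 (transient transfection), 24 h exposure, RT-PCR plus capillary electrophoresis detection; DMSO serves as negative control and baseline.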

Test [15] concerns the target Hepatocyte nuclear factor 3-beta (Homo sapiens) (UniProt Q9Y261). Description: ATG_FoxA2_CIS: Attagene CIS-FACTORIAL HepG2 Assay for human Forkhead box A2 (FOXA2) (AID 2282942). Conditions: HepG2 cis-reporter transcription factor activity, 24 h; actives raise or lower the signal. The procedure, abridged:
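In transiently transfected human HepG2 cells, promoter-driven reporter mRNA levels after 24 h chemical exposure are determined via RT-PCR with capillary electrophoresis. DMSO serves as baseline for bidirectional fitting.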

Test [16] is described as follows: ATG_FoxO_CIS: Attagene CIS-FACTORIAL HepG2 Assay for human Forkhead box O (FoxO) (AID 2282943). Conditions: HepG2 Attagene cis-reporter, FoxO element, mRNA; actives raise or lower the signal. The procedure, abridged: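 Read-out: fluorescence of 6-FAM-labelled reporter cDNA fragments resolved by capillary electrophoresis. Transiently transfected HepG2 cells were dosed for 24 h; activity fitted in both directions relative to DMSO controls.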

Test [17] is described as follows: ATG_GATA_CIS: Attagene CIS-FACTORIAL HepG2 Assay for human GATA Binding Protein (AID 2282944). Conditions: HepG2 GATA cis-element reporter, Attagene multiplex mRNA; actives raise or lower the signal. The method in brief:
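Endogenous transcription factor activity was captured through cis-promoter-driven reporters in transfected HepG2 cells. After 24 h exposure, reporter transcripts were quantified by RT-PCR with fluorescent capillary electrophoresis, and responses fitted both directions against DMSO.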

Test [18] is described as follows: ATG_GLI_CIS: Attagene CIS-FACTORIAL HepG2 Assay for human Zinc Finger Protein GLI1 (AID 2282945). Conditions: HepG2, Attagene cis-factorial reporter mRNA, GLI element; actives raise or lower the signal. The procedure, abridged: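 Transiently transfected HepG2 cells report endogenous transcription factor activity via cis-element-driven reporter units. After 24 h compound exposure, reporter mRNA was measured by RT-PCR with capillary electrophoresis; bidirectional fitting against DMSO baseline.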

The target of test [19] is Bile acid receptor (Homo sapiens) (UniProt Q96RI1). Description: ATG_IR1_CIS: Attagene CIS-FACTORIAL HepG2 Assay for human Nuclear Receptor Subfamily 1 Group H Member 4 (NR1H4), IR1 submotif (AID 2282946). Conditions: IR1 reporter transcription, actives raise or lower the signal. The procedure, abridged:
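Fluorescence of capillary-separated, HpaI-digested RT-PCR reporter products gave IR1-element mRNA induction in HepG2 cells 24 h after dosing. Endogenous transcription factors drove the cis-regulated reporters; activity was fitted bidirectionally against DMSO.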

Molecules are shown by their SMILES. Calls of active or inactive are those of the source. Rule for the calls: active = hit-call score of the fitted dose curve at least 0.9, where 1 is the maximum; inactive = score below 0.9.

Chain of Transcription factor E2F1 (Homo sapiens) (Q01094 whole entry, looked up): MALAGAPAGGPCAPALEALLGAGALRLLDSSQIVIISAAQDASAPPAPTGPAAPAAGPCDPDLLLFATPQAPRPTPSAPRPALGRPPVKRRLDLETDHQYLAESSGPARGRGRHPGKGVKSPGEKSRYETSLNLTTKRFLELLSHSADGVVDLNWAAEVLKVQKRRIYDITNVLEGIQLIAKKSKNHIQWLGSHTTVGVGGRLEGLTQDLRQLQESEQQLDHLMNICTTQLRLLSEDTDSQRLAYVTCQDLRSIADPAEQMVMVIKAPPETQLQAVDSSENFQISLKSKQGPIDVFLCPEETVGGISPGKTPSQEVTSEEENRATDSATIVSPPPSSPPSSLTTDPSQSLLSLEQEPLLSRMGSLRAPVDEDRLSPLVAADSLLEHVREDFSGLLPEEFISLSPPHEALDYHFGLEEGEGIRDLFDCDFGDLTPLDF
Chain of Aryl hydrocarbon receptor (Homo sapiens) (P35869 whole entry, looked up): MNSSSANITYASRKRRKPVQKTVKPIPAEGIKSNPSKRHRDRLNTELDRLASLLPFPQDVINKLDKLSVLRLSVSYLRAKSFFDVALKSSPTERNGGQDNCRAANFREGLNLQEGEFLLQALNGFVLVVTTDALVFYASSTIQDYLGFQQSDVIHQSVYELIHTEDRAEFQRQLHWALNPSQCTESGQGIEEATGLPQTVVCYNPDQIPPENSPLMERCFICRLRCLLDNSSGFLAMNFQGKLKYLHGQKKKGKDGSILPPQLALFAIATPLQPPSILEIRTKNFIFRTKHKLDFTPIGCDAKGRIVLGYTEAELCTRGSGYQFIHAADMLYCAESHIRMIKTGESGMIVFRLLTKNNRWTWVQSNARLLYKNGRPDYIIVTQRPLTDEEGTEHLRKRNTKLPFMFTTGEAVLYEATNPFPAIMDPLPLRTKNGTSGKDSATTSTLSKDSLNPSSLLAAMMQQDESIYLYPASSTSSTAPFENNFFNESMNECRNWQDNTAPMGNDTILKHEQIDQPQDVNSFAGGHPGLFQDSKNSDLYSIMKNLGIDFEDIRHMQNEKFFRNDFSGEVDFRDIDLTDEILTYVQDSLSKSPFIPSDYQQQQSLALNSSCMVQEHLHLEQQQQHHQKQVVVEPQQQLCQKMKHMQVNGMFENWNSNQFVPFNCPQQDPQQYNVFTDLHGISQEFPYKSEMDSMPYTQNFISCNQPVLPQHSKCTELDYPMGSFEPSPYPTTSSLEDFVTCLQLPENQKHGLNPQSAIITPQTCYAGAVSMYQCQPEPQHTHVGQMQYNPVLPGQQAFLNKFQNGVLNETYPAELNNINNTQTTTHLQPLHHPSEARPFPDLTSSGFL
Chain of Hepatocyte nuclear factor 3-beta (Homo sapiens) (Q9Y261 whole entry, looked up): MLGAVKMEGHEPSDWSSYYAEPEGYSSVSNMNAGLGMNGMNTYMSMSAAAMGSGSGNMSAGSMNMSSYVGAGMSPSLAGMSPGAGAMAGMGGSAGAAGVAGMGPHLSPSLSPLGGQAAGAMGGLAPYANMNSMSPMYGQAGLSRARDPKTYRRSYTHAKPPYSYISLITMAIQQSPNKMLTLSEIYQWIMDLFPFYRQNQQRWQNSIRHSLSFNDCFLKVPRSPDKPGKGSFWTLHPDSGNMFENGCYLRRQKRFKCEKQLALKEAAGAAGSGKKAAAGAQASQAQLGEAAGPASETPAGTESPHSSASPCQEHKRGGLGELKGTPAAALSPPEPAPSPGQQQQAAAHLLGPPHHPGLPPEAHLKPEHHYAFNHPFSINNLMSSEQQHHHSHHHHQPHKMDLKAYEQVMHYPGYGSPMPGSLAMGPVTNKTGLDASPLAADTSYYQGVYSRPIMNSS
Chain of Bile acid receptor (Homo sapiens) (Q96RI1 whole entry, looked up): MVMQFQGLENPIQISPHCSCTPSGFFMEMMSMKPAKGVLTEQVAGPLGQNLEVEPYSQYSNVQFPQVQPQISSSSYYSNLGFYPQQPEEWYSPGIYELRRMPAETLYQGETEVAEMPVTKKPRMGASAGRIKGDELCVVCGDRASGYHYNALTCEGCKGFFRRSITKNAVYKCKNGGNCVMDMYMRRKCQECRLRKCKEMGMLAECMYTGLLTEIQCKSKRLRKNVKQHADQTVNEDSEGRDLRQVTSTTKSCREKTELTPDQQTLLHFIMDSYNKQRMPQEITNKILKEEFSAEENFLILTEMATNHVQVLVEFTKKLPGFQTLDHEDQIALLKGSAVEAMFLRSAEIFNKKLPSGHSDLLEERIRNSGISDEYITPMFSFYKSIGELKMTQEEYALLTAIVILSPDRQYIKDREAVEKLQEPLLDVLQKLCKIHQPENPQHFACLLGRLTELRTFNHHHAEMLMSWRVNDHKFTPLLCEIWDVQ

Consider `OCC#CCO`, for which the result in test [1], in test [2], in [3], in [4], in [5] and in test [6] was inactive. Moreover, the molecule was called inactive in test [7], in test [8], in [9], in [10], in [11] and in test [12]. The molecule was classed as inactive in [13], in test [14], in test [15], in test [16], in test [17] and in [18]. Besides, the molecule was classed as inactive in [19].

For the molecule `O=[N+]([O-])c1cccc(Cl)c1`, the molecule was called inactive in test [1], in test [2], in [3], in test [4], in test [5] and in test [6]. Also, the molecule was classed as inactive in test [7], in test [8], in test [9], in test [10], in test [11] and in test [12]. Besides, the result in test [13], in [14], in test [15], in test [16], in test [17] and in [18] was inactive.

Consider `CCCC(=O)OCCc1ccccc1`, for which the call in test [1], in test [2], in [3], in [4], in test [5] and in [6] was inactive. Further, the call in [7], in test [8], in test [9], in [10], in test [11] and in test [12] was inactive. The outcome in test [13], in test [14], in [15], in [16], in [17] and in test [18] was inactive.

For the molecule `CCCCCCC(=O)c1ccccc1`, the call in [1], in test [2], in [3], in [4], in test [7] and in test [9] was inactive. Moreover, the result in test [10], in [11], in test [12], in test [13], in [14] and in test [15] was inactive. The molecule was called inactive in [16], in [17] and in test [19]. Besides, the AC50 in test [5] was 154 µM (active).

The values above are taken from PubChem BioAssay (EPA / NIEHS).
